Reference: PubChem BioAssay (NCI)
This is part of a sample that, as a whole, favours compounds with a hit. Of some 83,000 tested, about 20% had one in any assay.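 Negative percent growth values reflect cell death: -40 means 40% of the cells present at the start died, and -100 means all died.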 Unmarked numbers belong to inactive results. Active and inactive are the calls of the source. Rule for the calls: active = growth percent below 10; inactive = the rest.

Assays:
Assay in all cases: NCI-60 one-dose screen, 48 h (100 = growth as untreated, 0 = no growth, -100 = all killed)
[1] = system: HCT-15 colon; details: 10 µM unless noted
[2] = system: HT29 colon; details: 10 µM unless noted
[3] = system: SNB-75 CNS; details: 10 µM unless noted
[4] = system: SNB-19 CNS; details: 10 µM unless noted
[5] = system: U251 CNS; details: 10 µM unless noted
[6] = system: PC-3 prostate; details: 10 µM unless noted
[7] = system: SK-MEL-5 melanoma; details: 10 µM unless noted
[8] = system: UACC-62 melanoma; details: 10 µM unless noted
[9] = system: LOX IMVI melanoma; details: 10 µM unless noted
[10] = system: SK-MEL-28 melanoma; details: 10 µM unless noted
[11] = system: SK-MEL-2 melanoma; details: 10 µM unless noted
[12] = system: EKVX NSCLC; details: 10 µM unless noted
[13] = system: SN12C renal; details: 10 µM unless noted
[14] = system: UO-31 renal; details: 10 µM unless noted
[15] = system: ACHN renal; details: 10 µM unless noted
[16] = system: CAKI-1 renal; details: 10 µM
[17] = system: A498 renal; details: 10 µM unless noted
[18] = system: CCRF-CEM leukemia; details: 10 µM unless noted
[19] = system: MOLT-4 leukemia; details: 10 µM unless noted
[20] = system: TK-10 renal; details: 10 µM unless noted

Compound	growth [1]	growth [2]	growth [3]	growth [4]	growth [5]	growth [6]	growth [7]	growth [8]	growth [9]	growth [10]	growth [11]	growth [12] [%]	growth [13] [%]	growth [14]	growth [15]	growth [16]	growth [17]	growth [18]	growth [19]	growth [20]
O=c1c2ccccc2[nH]n1Cc1ccc2c(c1)OCO2	95.7%	104%	101%	97%	96.2%	88.1%	100%	100%	111%	106%	104%	105	101	92.7%	103%	104%	90.3%	96.2%	97.4%	–
Cc1ccc(/C=C2/C(=O)Nc3cc(Cl)c(-c4csc(N)n4)cc32)cc1	63.1%	47.7%	52.4%	55.2%	63.6%	56.8%	40.8%	50.7%	58.7%	82.7%	49.3%	62.1	81	67.4%	–	–	79.3%	43.5%	51.3%	115%
COc1cccc(-c2nc3sccn3c2-c2ccnc(NCCNC(=O)Nc3cccc(C(F)(F)F)c3)n2)c1	45.9%	44.1%	71.8%	74.8%	58.1%	32.9%	51.5%	50.5%	44.3%	78.4%	61.9%	61.5	68.8	39.7%	46.2%	40%	61.6%	27%	36.7%	–
C=CCn1c(SCC(=O)Nc2ccc(C(=O)/C=C/c3cc(OC)c(OC)c(OC)c3)cc2)nnc1-c1ccc(OC)cc1	-1.54% (active)	-27.9% (active)	6.75% (active)	14.3%	-65.2% (active)	25.1%	1.15% (active)	-6.54% (active)	-43.5% (active)	10.1%	15.1%	14.1	13.8	-79.6% (active)	-56.1% (active)	16.5%	-3.03% (active)	6.53% (active)	–	–
CC(C)(C)NCC(O)COc1c(Br)c(Br)c(Br)c2c1OC(C)(C)C2 (stereo unspecified)	-66.9% (active)	-72.7% (active)	5.77% (active)	-47.2% (active)	-92.4% (active)	-90.2% (active)	-97% (active)	-79.8% (active)	-90.9% (active)	-83.7% (active)	-71.9% (active)	50.1	33.2	-81.8% (active)	–	–	-6.49% (active)	-62.5% (active)	-56.1% (active)	-77.8% (active)
O=C(N/N=C1\SCC(=O)N1c1ccccc1)c1cc(-c2cc3ccccc3o2)nn1-c1ccccc1	106%	107%	101%	104%	103%	86.9%	101%	134%	107%	110%	103%	96.7	122	118%	–	–	103%	-84.9% (active)	87%	112%
Cc1cc(-c2ccccc2)nc2ccccc12	97.5%	113%	86.9%	101%	97.4%	99.8%	95%	95.7%	98.5%	114%	109%	81.1	104	77%	–	–	106%	84.9%	91.5%	135%
Nc1nccc2c1ccn2-c1ccc(NC(=O)Nc2cccc(C(F)(F)F)c2)cc1	90%	96.1%	89%	104%	80.5%	70.5%	93.5%	91.1%	87.6%	101%	113%	93.7	87.1	81.4%	91.6%	97.4%	88.4%	94.1%	82.8%	–
C#C[C@H](O)/C=C/CCCCCCC#C[C@H](O)CC[C@@H](O)C#CCCCCCC/C=C/[C@@H](O)C#C	80.4%	80.6%	85.1%	101%	89.3%	80.7%	91.9%	80%	-71.2% (active)	101%	92.7%	90.2	69.1	-82.6% (active)	–	–	102%	-37.3% (active)	0.882% (active)	106%
O=C(Nc1ccc(-n2cc(-c3ccncc3)c(-c3ccc(O)c(Cl)c3)n2)cc1)c1ccc(Cl)c(Cl)c1	18.2%	-10.4% (active)	70%	59.6%	26.8%	20.2%	-20.3% (active)	59.1%	-29.1% (active)	59.7%	20.2%	47.7	58.3	23%	20.6%	18.6%	79.6%	16.5%	32.3%	–
CC(C)C(=O)Nc1nc2c(s1)CCCc1ccn(S(=O)(=O)c3ccccc3)c1-2	94%	83.7%	89.4%	110%	102%	85.3%	93.3%	87%	96.9%	106%	83.7%	88.2	105	77.1%	–	–	110%	87.2%	78%	83.6%
COc1cc(/C=C/C(=O)c2c(C)[n+]([O-])c3ccccc3[n+]2[O-])ccc1O	93.5%	161%	162%	111%	90.8%	90.6%	81.6%	110%	92.6%	117%	83.8%	84.5	101	80.4%	–	–	101%	124%	126%	55.9%
Cc1cn(-c2cc(C(=O)Nc3cccc(-n4ccc5c(NC(=O)c6ccccc6)nccc54)c3)cc(C(F)(F)F)c2)cn1	4.61% (active)	-41.2% (active)	27.2%	28.9%	-3.87% (active)	18.5%	-54.5% (active)	27.1%	5.46% (active)	33.3%	11.2%	45.6	21.7	15.5%	27.6%	2.7% (active)	16.1%	-21.7% (active)	12.4%	–
CC(Cl)(CCl)CS(=O)(=O)c1ccc(Cl)cc1 (stereo unspecified)	105%	103%	103%	101%	94.4%	97.7%	100%	99.8%	101%	117%	99.1%	103	105	92.8%	–	–	77.2%	109%	101%	93.2%
O=C(NCCNc1nccc(-c2c(-c3cccc(O)c3)nc3sccn23)n1)c1ccc(N2CCOCC2)c(C(F)(F)F)c1	80.1%	68.6%	58%	107%	82%	56.6%	40%	5.88% (active)	42.2%	42.8%	66.7%	74	76	61.3%	60.8%	66.9%	47.8%	56.9%	57%	–
CCCCCCCCCCCC(=O)OCCNC(=O)C[n+]1ccccc1	110%	93.7%	96.5%	102%	101%	92.5%	100%	104%	106%	109%	97.7%	91.8	102	83%	–	–	–	98.1%	104%	101%
COc1ccccc1NC(=O)COc1ccc(/C=C2/Oc3cc4occc4c(OC)c3C2=O)cc1OC	104%	113%	114%	105%	102%	92.2%	86.3%	91.6%	98.8%	111%	108%	99.2	104	99.9%	–	–	99%	69.9%	83.4%	119%
